Only some compounds are listed: those with a hit (about 8.1% of all), similar ones and a draw of the others.
KB-3-1 tox: qHTS assay for MDR1-selective chemotherapeutics: Primary screen using the parental adenocarcinoma cell KB-3-1; KB-3-1 viability, CellTiter-Glo ATP luminescence, 72 h; Potency, µM (doses to about 46.1 µM), actives largely listed as cytotoxic; 400,000 tested, 1.4% active; further: on the % scale 0 is the no-effect control and ±100 the full control effect; nearly all actives have a fitted effect of over 60% in size
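Screening of KB-3-1 cells (DMEM, 10% FBS, phenol-red free) ran from lowest to highest compound concentration; after 72 h at 37 °C viability was read luminescently and curves fitted.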
SW480 rereplic: A quantitative high throughput screen for small molecules that induce DNA re-replication in SW480 colon adenocarcinoma cells; SW480 DNA re-replication, Hoechst DNA content imaging, 48 h; Potency, µM (titrated, usually from 46.1 µM), inactives show at the top dose re-replication activation, actives largely listed as activators; 340,000 tested, 1.8% active; AID 624297, 2012; further: % of control where 0% means no effect; nearly all actives have a fitted effect of over 55% in size
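DNA re-replication was detected as more nuclei of elevated Hoechst intensity after 48 hr exposure to compound (23 nL pinned per well of 250 cells).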
KB-V1 cytotox: qHTS assay for MDR1-selective chemotherapeutics: Primary screen using the drug-selected MDR subline cells KB-V1 | AID 1347076, 2019 | KB-V1 MDR cells viability, CellTiter-Glo, 72 h | 400,000 tested, 3.4% active | Potency, µM (doses to about 46.1 µM), actives largely listed as cytotoxic; further: on the % scale 0 is the no-effect control and ±100 the full control effect; nearly all actives have a fitted effect of over 60% in size
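Drug-selected KB-V1 cells, grown in DMEM lacking phenol red with 10% FBS, receive compound titrations; after three days at 37 degrees C, surviving cell ATP is quantified by CellTiter-Glo luminescence and responses normalized and curve-fitted.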
MCF10A rereplic: A quantitative high throughput screen for small molecules that induce DNA re-replication in MCF 10a normal breast cells; Potency, µM (series often up to 46.1 µM), inactives show at the top dose activity, positive = re-replication, most hits filed as activators; MCF 10A DNA re-replication, Hoechst nuclear intensity, 48 h; 350,000 tested, 2.9% active; further: % of control where 0% means no effect; nearly all actives have a fitted effect of over 50% in size
ELG1 DNA repair: qHTS screen for small molecules that inhibit ELG1-dependent DNA repair in human embryonic kidney (HEK293T) cells expressing luciferase-tagged ELG1. HEK293T ELG1-luciferase reporter, luminescence, 16 h; DNA damage induced by 5-fluorouridine. Potency, µM (titrated, usually from 46.1 µM), inactives show top-dose activity change, negative = inhibition, hits mostly inhibitors. 330,000 tested, 2.3% active. AID 504467, 2011; further: on the % scale 0 is the no-effect control and ±100 the full control effect; nearly all actives have a fitted effect of over 55% in size
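Cells (2,000 per well) received 5-fluorouridine plus test compound or DMSO and were incubated 16 hr at 37 °C, 5% CO2. Luciferase activity was read by luminescence 30 min after ONE-Glo addition; signal suppression marked inhibition of damage-induced ELG1 function.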
ELG1 FLuc counter: qHTS screen for small molecules that inhibit ELG1-dependent DNA repair: Hit Confirmation in Cell-Based Luciferin Assay | shares compounds with ELG1 DNA repair | Potency, µM (series often up to 46.1 µM), for inactives: at the top dose activity change, negative = inhibition, usual class: inhibitors | cell-free firefly luciferase luminescence counter-screen, ViewLux | AID 624247, 2012 | 350 tested, 3% active; further: on the % scale 0 is the no-effect control and ±100 the full control effect
ELG1 Luc conf: HTS assay for small molecules that inhibit ELG1-dependent DNA repair in human embryonic kidney (HEK293T) cells expressing luciferase-tagged ELG1: Hit Confirmation | shares compounds with ELG1 DNA repair | HEK293T ELG1-luciferase levels, luminescence; cells co-treated with 5-fluorouridine | 670 tested, 68% active | AID 624248, 2012 | Potency, µM (highest dose often 46.1 µM), inactives show at the highest dose activity change, negative = inhibition, hits mostly inhibitors; further: on the % scale 0 is the no-effect control and ±100 the full control effect; nearly all actives have a fitted effect of over 55% in size
ELG1 MMS Luc: inhibits ELG1-dependent repair under MMS stimulation in HEK293T cells. shares compounds with ELG1 DNA repair. HEK293T luciferase-tagged ELG1 level, MMS stimulated. Potency, µM (highest dose often 46.1 µM), for the others: at the top dose activity change, negative = inhibition, most hits filed as inhibitors. 670 tested, 53% active; further: on the % scale 0 is the no-effect control and ±100 the full control effect; nearly all actives have a fitted effect of over 60% in size
ELG1 5-FU: qHTS screen for small molecules that inhibit ELG1-dependent DNA repair: Hit Confirmation with 5FU Viability. shares compounds with ELG1 DNA repair. cell viability with 5-FU, ELG1-dependent repair. Potency, µM (highest dose often 46.1 µM), for inactives: at the highest dose activity change, negative = viability loss, hits mostly cytotoxic. 670 tested, under 10 active;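 further: ELG1-luc HEK293T cells cotreated with 5-fluorouridine at 10 µM final; viability measured 16 h after compound addition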
ELG1 MMS cell: qHTS screen for small molecules that inhibit ELG1-dependent DNA repair: Hit Confirmation with MMS Viability. Potency, µM (highest dose often 46.1 µM), for the others: top-dose activity change, negative = viability loss, actives largely listed as cytotoxic. AID 624251, 2012. shares compounds with ELG1 DNA repair. 670 tested, 33% active. Cell viability with MMS, ELG1-dependent DNA repair;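 further: ELG1-luc HEK293T cells co-treated with 10 µM MMS; viability read 16 h after compound addition; on the % scale 0 is the no-effect control and ±100 the full control effect; nearly all actives have a fitted effect of over 60% in size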
Cell viab unstim: qHTS screen for small molecules that inhibit ELG1-dependent DNA repair: Hit Confirmation with Unstimulated Viability Assay. shares compounds with ELG1 DNA repair. cell viability counter-screen, unstimulated, luminescence. Potency, µM (highest dose often 45.9 µM), without a hit: top-dose activity change, negative = loss of viability, hits mostly cytotoxic. 900 tested, 8% active;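 further: compound exposure lasted 16 hours before reading; on the % scale 0 is the no-effect control and ±100 the full control effect; nearly all actives have a fitted effect of over 55% in size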
FLuc enzyme: qHTS screen for small molecules that inhibit ELG1-dependent DNA repair: Hit Confirmation in Biochemical Luciferin Assay; shares compounds with ELG1 DNA repair; purified firefly luciferase, luminescence counter-screen; Potency, µM (series often up to 57.5 µM), for the others: at the top dose activity, negative = inhibition, most hits filed as inhibitors; 350 tested, 10% active; AID 624253, 2012; further: on the % scale 0 is the no-effect control and ±100 the full control effect
An asterisk follows results filed as active. The call rests on the fitted dose curve; in most records, active means well fitted curve in the direction sought with a large enough effect; inconclusive means small, poorly fitted or top-dose-only effect, or another doubt; inactive means no such curve, though single readings can be large; an effect the other way counts as inactive or inconclusive. Potency means the concentration at half of the fitted maximal effect.

`CCn1cnc2cc(NS(=O)(=O)c3ccc(OC)c(OC)c3)ccc21` gave KB-3-1 tox inactive, SW480 rereplic -1%, KB-V1 cytotox inactive, MCF10A rereplic 0% and ELG1 DNA repair -15%.
COc1cccc(NC(=S)N2CCN(C(c3ccccc3)c3ccccc3)CC2)c1 was read as KB-3-1 tox inactive, SW480 rereplic -2%, KB-V1 cytotox inactive, MCF10A rereplic -1% and ELG1 DNA repair -15%.
For O=C(/C=C/C#Cc1cccc(NS(=O)(=O)c2ccccc2)c1)NO the results were Cell viab unstim inconclusive.
`COc1cccc(C(=O)N/N=c2\oc3c(OC)cccc3cc2C(=O)NCc2ccccc2)c1` gave KB-3-1 tox inactive, SW480 rereplic 0%, KB-V1 cytotox inconclusive, MCF10A rereplic 0%, ELG1 DNA repair 4.1µM*, ELG1 Luc conf 2.2µM*, ELG1 MMS Luc inconclusive, ELG1 5-FU inconclusive, ELG1 MMS cell 4% and Cell viab unstim -13%.
For CCOc1cc(/C=N/NC(=O)c2ccc(-c3csc(Nc4ccc(C)cc4)n3)cc2)ccc1OCC(=O)O the results were KB-3-1 tox inactive, SW480 rereplic 5%, KB-V1 cytotox inactive, MCF10A rereplic 8% and ELG1 DNA repair inconclusive.
For CCOC(=O)N1CCN(C(=O)c2cc(COc3ccc4ncccc4c3)on2)CC1 the results were KB-3-1 tox inconclusive, SW480 rereplic 18%, KB-V1 cytotox inconclusive, MCF10A rereplic inconclusive, ELG1 DNA repair 9.2µM*, ELG1 FLuc counter -5%, ELG1 Luc conf 20µM*, ELG1 MMS Luc 5.6µM*, ELG1 5-FU 0%, ELG1 MMS cell 4.5µM*, Cell viab unstim 14µM* and FLuc enzyme -3%.
`O=C(NC1CCCCCCC1)c1cc(COc2ccc3ncccc3c2)on1` gave KB-3-1 tox 2.6µM*, SW480 rereplic 11%, KB-V1 cytotox 1.8µM*, MCF10A rereplic 1%, ELG1 DNA repair 1.6µM*, ELG1 FLuc counter -12%, ELG1 Luc conf 18µM*, ELG1 MMS Luc 1.1µM*, ELG1 5-FU -3%, ELG1 MMS cell 1.4µM*, Cell viab unstim inconclusive and FLuc enzyme inconclusive.
For COc1c(O[C@@H]2O[C@H](CO)[C@@H](O)[C@H](O)[C@H]2O)cc2c(c1OC)-c1ccc(SC)c(=O)cc1C(NC(C)=O)CC2 (some centres not stated) the results were KB-3-1 tox inactive, SW480 rereplic inconclusive, KB-V1 cytotox inactive, MCF10A rereplic -26% and ELG1 DNA repair 1%.
For Cc1nn(-c2ccc(NC(=O)c3ccncc3)cc2)c(C)c1Cl the results were KB-3-1 tox inactive, SW480 rereplic -3%, KB-V1 cytotox inactive, MCF10A rereplic 2%, ELG1 DNA repair 4.6µM*, ELG1 Luc conf 14µM*, ELG1 MMS Luc 2.2µM*, ELG1 5-FU -16%, ELG1 MMS cell 1.6µM* and Cell viab unstim 16µM*.
`CC1=C(C(=O)Nc2ccccc2)C(c2ccc(C(C)C)cc2)N2C(=O)CSC2=N1` (configuration not stated) gave KB-3-1 tox inactive, SW480 rereplic -4%, KB-V1 cytotox inactive, MCF10A rereplic inconclusive and ELG1 DNA repair 0%.
Screening Nc1nc2ccc(Cl)cc2[nH]1 returned KB-3-1 tox inactive, SW480 rereplic 0%, KB-V1 cytotox inactive and MCF10A rereplic -1%.
Screening O=C(Cn1cnc2ccccc21)Nc1ccc(SC(F)F)cc1 returned KB-3-1 tox inactive, SW480 rereplic 1%, KB-V1 cytotox inconclusive, MCF10A rereplic 11%, ELG1 DNA repair 2.1µM*, ELG1 Luc conf -1%, ELG1 MMS Luc 1.6µM*, ELG1 5-FU -4%, ELG1 MMS cell 1.8µM* and Cell viab unstim inconclusive.
`COc1ccc(-c2cc(C)no2)cc1S(=O)(=O)N1CCN(c2cccc(C)c2)C(C)C1` (configuration not stated) gave KB-3-1 tox 12µM*, SW480 rereplic -3%, KB-V1 cytotox inconclusive, MCF10A rereplic inconclusive, ELG1 DNA repair 3.3µM*, ELG1 Luc conf 13µM*, ELG1 MMS Luc 3.1µM*, ELG1 5-FU -7%, ELG1 MMS cell 4µM* and Cell viab unstim inconclusive.
